Outcome data for 25 compounds are collected here from PubChem BioAssay (EPA / NIEHS).

The source made the active and inactive calls. How the source made its calls: active means hit-call score of the fitted dose curve at least 0.9, where 1 is the maximum; inactive means score below 0.9.

The nature of the test: ATG_M_61_CIS: Attagene CIS-FACTORIAL HepG2 Assay for M61 Transcription Factor (Internal Marker) (AID 2282937). To be noted: HepG2 Attagene CIS-FACTORIAL M61 internal marker reporter; actives raise or lower the signal. A digest of the protocol: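 Transfect HepG2 with MRTUs; dose 24 h; isolate RNA; reverse-transcribe with DNase I treatment; PCR-amplify, FAM-label and cut with HpaI for 2 h at 37 C; resolve by CE. Bidirectional fitting against DMSO.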
Regarding `CCCCCc1ccc(O)cc1`, the call was inactive.
Take `NC(C(F)(F)F)C(F)(F)F`: the compound was classed as inactive.
Regarding `Oc1cc2ccccc2cc1O`, the call was inactive.
With `CS(=O)(=O)c1ccc([C@@H](CC2CCCC2)C(=O)Nc2cnccn2)cc1Cl`, the call was inactive.
The same measure for `FC(F)(F)N1C(F)(F)C(F)(F)OC(F)(F)C1(F)F`: “inactive”.
Take `O=C(C=C(O)C(F)(F)F)C(F)(F)F`: the compound was classed as inactive.
The same measure for `C=COC(=O)C(C)(C)CCCCCC`: “inactive”; for `O=C(c1cc(O)c(O)c(O)c1)c1ccc(O)c(O)c1O`: “inactive”; for `CCCCCCCCCCCC(=O)NCCCN(C)C`: “inactive”.
In the case of `FCOC(C(F)(F)F)C(F)(F)F`, the call was inactive.
The result for `CCCCCCc1ccc(N)cc1` reads “inactive”.
Regarding `FC(F)(F)C(F)(F)C(F)(F)C(F)(F)I`, the compound was called inactive.
The result for `COc1ccc(C#N)cc1` reads “inactive”; that for `C=CC(=O)OCCC(F)(F)C(F)(F)C(F)(F)C(F)(F)C(F)(F)C(F)(F)F`, “inactive”.
The result for `O=C(F)C(F)(F)C(F)(F)C(F)(F)C(F)F` reads “inactive”.
As to `CN(C)CCOC(c1ccccc1)c1ccccc1`, the call was inactive.
For `Nc1ccn([C@@H]2O[C@H](CO)[C@@H](O)C2O)c(=O)n1` (stereo not given in full), the compound was called inactive.
The same measure for `NNC(=O)CCCCC(=O)NN`: “inactive”; for `COC(O)c1ccccc1` (stereo not given): “inactive”.
The same measure for `CCCCCCCCCCCC[N+](C)(C)CCCCCCCCCCCC`: “inactive”.
Take `Cc1ccccc1OCC(=O)O`: the result was inactive.
The same measure for `O=C(Nc1cccc([N+](=O)[O-])c1)c1cc2ccccc2cc1O`: “inactive”; for `Brc1ccc(Oc2ccc(Br)cc2Br)cc1`: “inactive”; for `O=S(=O)(c1ccc(OCc2ccccc2)cc1)c1ccccc1O`: “inactive”.
The same measure for `O=C(F)C(F)(F)C(F)(F)C(F)(F)C(=O)F`: “inactive”.
